The list is not random: actives were taken first. Their share in the collection is about 9%.
PLK1 PBD inh = PLK1 (human) polo-box domain binding inhibition; Plk1 PBD binding of FITC phosphopeptide, fluorescence polarization; Potency, µM, for the others: max response, negative = inhibition, hits mostly inhibitors; hit rate 2.8% among 360,000; AID 720504; also: series mostly up to about 57 µM; % is scaled to controls: 0 for no effect and ±100 for the full control effect; nearly all actives have a fitted effect of over 65% in size
JMJD2A Tudor inh = inhibitors of human JMJD2A Tudor domain; O75164; AlphaScreen JMJD2A-Tudor / H3K4me3 peptide binding; Potency, µM (highest dose often 114 µM), for the others: top-dose activity change, negative = inhibition, most hits filed as inhibitors; hit rate 4.4% among 390,000; AID 504339; also: % is scaled to controls: 0 for no effect and ±100 for the full control effect; nearly all actives have a fitted effect of over 50% in size
HP1b chromo inh = blocks HP1-beta chromodomain binding to methylated histone tails | P83916 | AlphaScreen HP1-beta / biotin-H3K9me3 peptide binding | Potency, µM (titrated, usually from 114 µM), without a hit: at the highest dose activity change, negative = inhibition, hits mostly inhibitors | hit rate 0.56% among 390,000 | AID 540317; also: nearly all actives have a fitted effect of over 70% in size
Target sequence (P83916 whole entry, looked up): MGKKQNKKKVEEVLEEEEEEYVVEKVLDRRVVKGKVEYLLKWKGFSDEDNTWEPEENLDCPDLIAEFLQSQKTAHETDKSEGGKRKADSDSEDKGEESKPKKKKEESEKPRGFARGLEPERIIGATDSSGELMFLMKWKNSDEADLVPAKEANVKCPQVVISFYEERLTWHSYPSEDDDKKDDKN
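Compound inhibition of the preformed complex between 50 nM HP1-beta and 50 nM biotinylated H3K9me3 peptide was read by AlphaScreen. Buffer was PBS pH 7.4 with 0.01% Tween-20. Incubations ran 30 min at room temperature, with 10 ug/mL donor/acceptor beads.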
ALOX12 inh = inhibitors of human 12S-lipoxygenase ALOX12; purified 12hLO, xylenol orange hydroperoxide absorbance; hit rate 1.1% among 580,000; Potency, µM (highest dose often 108 µM), for inactives: top-dose activity change, negative = inhibition, actives largely listed as inhibitors; AID 1671190; P18054; also: % is scaled to controls: 0 for no effect and ±100 for the full control effect
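Purified human 12hLO (150 nM final) in 25 mM Hepes, 0.01% Triton X-100, pH 7.0 was preincubated 15 min at room temperature with compound. Then 40 uM arachidonic acid was added, 30 min. Hydroperoxide was read by Fe-XO absorbance ratio 573/405 nm.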
BAZ2B inh = blocks human BAZ2B; Q9UIF8; AlphaScreen BAZ2B-H3K14Ac peptide displacement; Potency, µM (top dose mostly 114 µM), inactives show at the highest dose activity change, negative = inhibition, most hits filed as inhibitors; hit rate 4.4% among 360,000; AID 504333; also: % is scaled to controls: 0 for no effect and ±100 for the full control effect; nearly all actives have a fitted effect of over 60% in size
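AlphaScreen luminescence quantifies BAZ2B engagement of H3K14Ac peptide; the protein and biotinylated peptide are both at 50 nM final, buffer PBS pH 7.4 with 0.01% Tween-20, all steps at room temperature.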
G9a block = inhibitors of human histone lysine methyltransferase G9a; G9a H3K9 monomethylation, AlphaScreen, 2 h; Potency, µM (doses to about 102 µM), for inactives: at the highest dose activity, negative = inhibition, usual class: inhibitors; AID 504332; hit rate 8.8% among 350,000; Q96KQ7; also: % is scaled to controls: 0 for no effect and ±100 for the full control effect; nearly all actives have a fitted effect of over 75% in size
Target sequence (Q96KQ7 913-1193 limits assumed): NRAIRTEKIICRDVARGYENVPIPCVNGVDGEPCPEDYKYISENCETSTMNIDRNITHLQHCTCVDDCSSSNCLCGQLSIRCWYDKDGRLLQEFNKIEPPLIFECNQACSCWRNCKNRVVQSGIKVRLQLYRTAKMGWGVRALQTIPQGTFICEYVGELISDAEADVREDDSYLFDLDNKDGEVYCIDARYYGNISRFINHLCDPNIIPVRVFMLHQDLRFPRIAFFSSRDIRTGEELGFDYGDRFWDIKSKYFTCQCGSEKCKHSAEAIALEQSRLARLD
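G9a (20 nM) was preincubated 15 min with compound, then reacted 2 h at room temperature with 500 nM biotin-H3K9 peptide and 20 µM SAM. Monomethyl-H3K9 detected by AlphaScreen using anti-H3K9me1 antibody.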
An asterisk follows results filed as active; ? = inconclusive; / = no result shown; [ ] = another dose, or the depositor's remark. Calls follow the shape of the dose curve; as a rule, active = well fitted curve in the direction sought with a large enough effect; inconclusive = small, poorly fitted or top-dose-only effect, or another doubt; inactive = no such curve, though single readings can be large; an effect the other way counts as inactive or inconclusive. Potency is read from the fitted curve at half-maximal effect.

SMILES	PLK1 PBD inh	JMJD2A Tudor inh	HP1b chromo inh	ALOX12 inh	BAZ2B inh	G9a block
C#CCOCCOCCOCCNc1nc(N2CCN(C(=O)Cn3cc(CCCCN)nn3)CC2)nc(N2CCN(C(=O)Cn3cc(CCCN=C(N)N)nn3)CC2)n1	-1%	-16%	29%	2.5µM*	8%	4%[2.33 µM]
CC(C)(CNC(=O)C1CCN(S(=O)(=O)c2cc([N+](=O)[O-])ccc2Cl)CC1)N1CCOCC1	-7%	-15%	17%	-9%	5%	?
O=C(CNCCc1ccc(Cl)cc1)Nc1ccc(C(=O)N2CCCCC2)cc1	1%	3.2µM*	?	?	20µM*	7.9µM*
Cc1ccc(OCCSc2nc3ccccc3n2CC(=O)N2CCOCC2)c(C)c1	/	-20%	28%	-11%	?	-39%[59 µM]
CCOC(=O)C(Sc1cc(C)nc(N)n1)C(C)=O (centres undefined)	-29%	56µM*	3%	?	-1%	18µM*
COc1cccc(OC)c1OCCCCN1CCCCC1	5%	40µM*	-38%	0%	50µM*	11µM*
CC(C)C1C(C#N)=C(N)SC(N)=C1C#N	-13%	18%	41%	-23%	-38%	14µM*
CCN(CC)S(=O)(=O)c1cccc(-c2nnc(SCc3nnc(-c4cccs4)o3)n2N)c1	-2%	3%	23%	0%	9%	50µM*
CCOc1ccc(OCCOCCNCCOC)cc1	5%	10µM*	6%	-21%	-32%	?
COc1ccccc1NC(=O)CCC(=O)Nc1ccccc1OC	-4%	-3%	15%	-10%	8%	6%[59 µM]
CSc1ncc(CNc2cc([N+](=O)[O-])ccc2C)c(N)n1	/	-23%	8%	-8%	/	/
CCCS(=O)(=O)N1CCN(Cc2ccccc2C(F)(F)F)CC1	-1%	20µM*	?	?	-111%	10µM*
O=c1c(N2CCN(c3cccc(Cl)c3)CC2)csc2ccccc12	/	40µM*	-10%[57 µM]	-18%	?	?
Cc1ccc(S(=O)(=O)N(C)C)cc1NC(=O)c1cc(-c2ccco2)nc2ccccc12	-14%	?	7%	/	?	40µM*
CC(C)COc1ccc(-c2nn(-c3ccccc3)cc2/C=C2/SC(=S)N(CC(=O)O)C2=O)cc1	21µM*	45µM*	40µM*	45µM*	45µM*	50µM*
C=CCOc1ccc(Cl)cc1C(=O)O	-17%	22%[11.4 µM]	58%	7%	-3%	12%[59 µM]
Cc1cccc(CSc2nc(=O)c3c(n2C)NC(=O)CC3c2cccc(O)c2)c1 (centres undefined)	/	-26%	25%	8%	-14%	7%[59 µM]
COc1ccccc1-c1nc(-c2ccccc2)nc(N2CCN(C)CC2)c1C#N	-7%	-26%[57.1 µM]	-21%	-15%	?	?
CCOc1cc(CNc2ccc3cn[nH]c3c2)ccc1OC	-23%	?	6%	1%	?	28µM*
Clc1ccc(-c2csc(-c3cccnc3)n2)s1	0%	53%	114%	124%	3%	40µM*
O=[N+]([O-])c1ccccc1Oc1ccc(Cl)c2cccnc12	-3%	-17%	8%	-1%	-34%	-24%
Cc1ccccc1NC(=S)Nc1ccccc1	-6%	1%	54%	0%	6%	-5%[0.501 µM]
CC(=O)N1CCc2c(sc(NC(=O)CS(=O)(=O)c3ccc(F)cc3)c2C(N)=O)C1	?	-10%	1%	-14%	-35%	50µM*
N#CC1=C2SCCN2C(=O)C(C#N)C12CCCCC2 (centres undefined)	-9%	-25%	19%	0%	-38%	22µM*
CCOc1ccc(C2CC(=O)NC(SCC(=O)OC)=C2C#N)cc1 (centres undefined)	-24%	-11%	36%	-10%	9%	71µM*
COC(=O)N1[C@H](Cc2ccccc2)C=C[C@]1(C)C(=O)NCc1ccccn1	2%	-28%	39%	/	-31%	?
CCN1/C(=c2/s/c(=C3/C(=O)N(c4ccccc4)N=C3C)n(CC)c2=O)C=Cc2ccccc21	-7%	-29%	-23%	-16%	/	/
Cc1ccc(-c2csc3ncn(CC#N)c(=O)c23)cc1	-16%	-26%	35%	-14%	9%	/
COC(=O)CNc1ccc2c(c1)OCO2	-12%	?	-21%	-22%	-32%	8.9µM*
